Data: PMC7826789 (International Journal of Molecular Sciences, 2021)

Tests used:
Conditions in all cases: Compound Concentration (nM):1000
BIKE = test system: T1, BIKE
T1 construct: gene BMP2K

BLK = test system: BLK
BMPR1A = test system: BMPR1A
BMPR1B = test system: BMPR1B
BMPR2 = test system: BMPR2
BMX = test system: BMX
BRAF(V600E) = test system: BRAF(V600E)
BRAF = test system: BRAF
BRK = test system: T2, BRK
T2 construct: gene PTK6

BRSK1 = test system: BRSK1
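Further: KINOMEscan scanMAX binding as percent activity remaining versus control; lower means stronger binding.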

Compound	Percent Control (BIKE) [%]	Percent Control (BLK) [%]	Percent Control (BMPR1A) [%]	Percent Control (BMPR1B) [%]	Percent Control (BMPR2) [%]	Percent Control (BMX) [%]	Percent Control (BRAF(V600E)) [%]	Percent Control (BRAF) [%]	Percent Control (BRK) [%]	Percent Control (BRSK1) [%]
Nc1ncnc2occ(-c3ccc(NC(=O)Nc4cc(C(F)(F)F)ccc4F)cc3)c12 [GW770249X]	100	83	100	100	97	41	7	28	100	100
Cl.c1ccc(Cc2nc3ccc(Nc4ncnc5ccccc45)cc3[nH]2)cc1 [GR269666A]	100	100	100	100	100	100	88	100	100	100
NS(=O)(=O)c1ccc(Nc2ncc(-c3ccccc3)o2)cc1 [GW572399X]	100	89	100	83	100	100	80	95	100	100
COc1cc(N2CCN(C(C)C)CC2)ccc1Nc1nc(Nc2ccc(F)cc2C(=O)NC[C@@H](O)CO)c2cc[nH]c2n1 [GSK1392956A]	81	99	100	88	97	100	90	94	100	100
NS(=O)(=O)c1ccc(N/N=C2\C(=O)Nc3ccc(-c4cnco4)cc32)cc1 [GW276655]	20	63	100	94	62	100	100	86	82	100
CN(C)c1cc2c(Nc3ccc4c(cnn4Cc4ccccc4)c3)ncnc2cn1 [GW282974X]	86	80	100	91	100	100	99	92	75	92
CN(C)CCNC(=O)Nc1ccc(N(C)c2ccnc(Nc3ccc(CS(C)(=O)=O)cc3)n2)cc1.Cl [GW830900A]	5.1	93	100	52	100	98	100	100	96	90
COc1cccc(-n2ncc3c(N/N=C/c4ccncc4)ncnc32)c1 [GW784752X]	66	45	51	0.1	86	100	3.2	6.5	100	18
COc1cc(C=NNc2ncnc3c2cnn3-c2ccccc2)ccc1O [GW513184X]	25	16	40	20	100	100	65	77	100	54
CCn1c(-c2nonc2N)nc2c(C#CC(C)(C)O)nc(OCCNC)cc21.Cl [GSK949675]	75	96	89	89	100	100	100	100	100	100
Cl.O=C(Nc1ccc(Oc2ccc3[nH]c(NC(=O)c4ccccc4)nc3c2)cc1)Nc1cc(C(F)(F)F)ccc1F [GW709042A]	100	98	98	94	100	94	34	58	100	100
COc1cc2ncn(-c3cc(O[C@H](C)c4ccccc4Cl)c(C(N)=O)s3)c2cc1OC [GSK237701A]	1.4	68	100	88	72	75	75	100	100	76
